Reference: the supplement of paper PMC10849652
About 8,800 targets were measured; listed, in parts, are those with a hit and a random draw of the rest. About 0.5% of all pairs of compound and target were hits.

How the values were obtained:
Experiment in all cases: log2 fold change, soluble protein after heating vs DMSO (PISA); higher = thermal stabilisation; K562 lysate, 10 uM; active = over 0.2 and 3.5 SD of the protein, either way, in both replicates (recomputed)
[1] = compound: CCCS(=O)(=O)Nc1ccc(F)c(C(=O)c2c[nH]c3ncc(-c4ccc(Cl)cc4)cc23)c1F [vemurafenib]
Procedure, shortened: (§1)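 Values give the log-two fold change in thermal stability against solvent controls, from duplicates. Crude K562 extract at 1 mg/mL protein, made by dounce homogenisation in PBS pH 7.4 with 1 mM MgCl2, was treated with 10 μM compound for 30 min. After 3 min heating across 48°C-58°C, aliquots were pooled, adjusted to 0.5% NP-40 at 4°C and centrifuged at 21,000xg for 90 min. The supernatant was measured by TMTpro 16plex LC-MS/MS with channel sums equalised.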

[2] = compound: CCCS(=O)(=O)Nc1ccc(F)c(C(=O)c2c[nH]c3ncc(Cl)cc23)c1F
Procedure, shortened: as §1

[3] = compound: CCN(CCCOc1ccc2c(Nc3cc(CC(=O)Nc4cccc(F)c4)[nH]n3)ncnc2c1)CCOP(=O)(O)O [barasertib]
Procedure, shortened: as §1

[4] = compound: CC[C@@H]1C(=O)N(C)c2cnc(Nc3ccc(C(=O)NC4CCN(C)CC4)cc3OC)nc2N1C1CCCC1
Procedure, shortened: as §1

[5] = compound: CC[C@@H]1C(=O)N(C)c2cnc(Nc3ccc(C(=O)N[C@H]4CC[C@H](N5CCN(CC6CC6)CC5)CC4)cc3OC)nc2N1C(C)C [volasertib]
Procedure, shortened: as §1

[6] = compound: CCn1c(C(=O)N(C2CC2)C2CC2)cc2c3c(ncn3C)c(Nc3cc(C)n(C)n3)nc21
Procedure, shortened: as §1

[7] = compound: CCn1cc(-c2ccnc3[nH]c(-c4cccc(CN(C)C)c4)cc23)c(-c2ccc(NC(=O)N(C)C)cc2)n1
Procedure, shortened: as §1

[8] = compound: CN1CCC(CNc2ccc3ncc(-c4cccc(OC(F)(F)F)c4)n3n2)CC1
Procedure, shortened: as §1

[9] = compound: CN1CCN(CCOc2cc(OC3CCOCC3)c3c(Nc4c(Cl)ccc5c4OCO5)ncnc3c2)CC1 [saracatinib]
Procedure, shortened: as §1

[10] = compound: CN1CCN(c2nc(C3=C(c4c[nH]c5ccccc45)C(=O)NC3=O)c3ccccc3n2)CC1 [sotrastaurin]
Procedure, shortened: as §1

Measured: log2 fold change

STK11IP (UniProt Q8N1F8)
Chain of UniProt Q8N1F8 (Q8N1F8 whole entry, looked up): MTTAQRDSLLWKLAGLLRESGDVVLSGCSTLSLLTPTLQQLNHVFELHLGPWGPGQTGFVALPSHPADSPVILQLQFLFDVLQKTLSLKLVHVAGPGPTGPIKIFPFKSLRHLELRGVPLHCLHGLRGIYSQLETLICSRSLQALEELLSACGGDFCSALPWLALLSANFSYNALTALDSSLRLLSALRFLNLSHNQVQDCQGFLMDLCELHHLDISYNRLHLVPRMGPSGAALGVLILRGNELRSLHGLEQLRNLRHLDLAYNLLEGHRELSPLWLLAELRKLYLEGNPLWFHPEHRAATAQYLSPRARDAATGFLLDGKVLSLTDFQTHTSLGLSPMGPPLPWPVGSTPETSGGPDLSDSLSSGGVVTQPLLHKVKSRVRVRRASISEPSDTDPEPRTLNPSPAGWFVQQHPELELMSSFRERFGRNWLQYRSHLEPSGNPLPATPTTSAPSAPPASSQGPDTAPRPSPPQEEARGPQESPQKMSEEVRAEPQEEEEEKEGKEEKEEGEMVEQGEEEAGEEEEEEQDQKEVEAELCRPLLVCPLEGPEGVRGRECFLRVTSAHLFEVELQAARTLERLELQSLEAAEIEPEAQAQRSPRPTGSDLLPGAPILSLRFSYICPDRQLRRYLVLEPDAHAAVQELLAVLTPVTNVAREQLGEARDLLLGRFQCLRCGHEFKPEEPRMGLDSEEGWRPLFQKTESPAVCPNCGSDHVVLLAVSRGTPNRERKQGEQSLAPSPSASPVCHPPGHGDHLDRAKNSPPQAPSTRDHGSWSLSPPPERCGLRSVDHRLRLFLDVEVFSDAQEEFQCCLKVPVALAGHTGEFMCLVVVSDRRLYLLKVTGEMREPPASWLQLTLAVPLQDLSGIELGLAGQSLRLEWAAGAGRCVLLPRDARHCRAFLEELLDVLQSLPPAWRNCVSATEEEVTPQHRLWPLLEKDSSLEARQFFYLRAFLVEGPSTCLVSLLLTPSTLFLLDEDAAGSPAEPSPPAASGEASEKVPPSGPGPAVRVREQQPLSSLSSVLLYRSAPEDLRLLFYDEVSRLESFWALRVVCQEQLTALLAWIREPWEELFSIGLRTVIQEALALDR
inactive: [1] -0.016 | [2] 0.018 | [3] -0.04 | [4] 0.075 | [5] -0.067 | [6] 0.002 | [7] 0.015 | [8] -0.072 | [9] 0.012 | [10] 0.016

SH3GL1 (UniProt Q99961)
Chain of UniProt Q99961 (Q99961 whole entry, looked up): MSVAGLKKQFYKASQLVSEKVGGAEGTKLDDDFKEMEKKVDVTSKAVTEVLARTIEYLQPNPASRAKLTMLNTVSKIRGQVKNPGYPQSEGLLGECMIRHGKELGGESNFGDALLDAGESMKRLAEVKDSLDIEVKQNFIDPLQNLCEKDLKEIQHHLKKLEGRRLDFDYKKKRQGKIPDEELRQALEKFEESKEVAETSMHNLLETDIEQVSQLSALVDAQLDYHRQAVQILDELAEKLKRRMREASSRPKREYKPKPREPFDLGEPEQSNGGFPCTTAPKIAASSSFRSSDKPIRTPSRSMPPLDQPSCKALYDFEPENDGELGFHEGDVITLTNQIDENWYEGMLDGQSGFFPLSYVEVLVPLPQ
inactive: [1] -0.002 | [2] -0.01 | [3] -0.019 | [4] 0.044 | [5] -0.004 | [6] 0.018 | [7] 0.044 | [8] -0.022 | [9] 0.011 | [10] -0.03

SLC19A1 (UniProt P41440)
Chain of UniProt P41440 (P41440 whole entry, looked up): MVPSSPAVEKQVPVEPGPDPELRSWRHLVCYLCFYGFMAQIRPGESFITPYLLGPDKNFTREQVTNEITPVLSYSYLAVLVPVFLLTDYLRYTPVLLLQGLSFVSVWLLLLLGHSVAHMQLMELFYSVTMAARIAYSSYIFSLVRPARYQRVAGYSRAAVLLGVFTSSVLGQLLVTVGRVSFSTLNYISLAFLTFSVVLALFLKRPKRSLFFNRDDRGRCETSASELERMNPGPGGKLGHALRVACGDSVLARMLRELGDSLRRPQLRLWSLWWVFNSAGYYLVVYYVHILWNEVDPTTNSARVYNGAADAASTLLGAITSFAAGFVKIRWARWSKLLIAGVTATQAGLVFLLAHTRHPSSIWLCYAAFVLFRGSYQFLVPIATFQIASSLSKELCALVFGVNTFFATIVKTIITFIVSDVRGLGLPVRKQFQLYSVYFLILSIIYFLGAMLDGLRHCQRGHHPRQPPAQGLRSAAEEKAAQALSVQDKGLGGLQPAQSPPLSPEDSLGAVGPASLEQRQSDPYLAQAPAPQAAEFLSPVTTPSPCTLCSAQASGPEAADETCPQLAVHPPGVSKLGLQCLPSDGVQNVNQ
inactive: [1] 0.028 | [2] -0.005 | [3] 0.059 | [4] 0.014 | [5] 0.047 | [6] -0.036 | [7] -0.203 | [8] 0.165 | [9] 0.019 | [10] 0.025

SLC27A4 (UniProt Q6P1M0)
Chain of UniProt Q6P1M0 (Q6P1M0 whole entry, looked up): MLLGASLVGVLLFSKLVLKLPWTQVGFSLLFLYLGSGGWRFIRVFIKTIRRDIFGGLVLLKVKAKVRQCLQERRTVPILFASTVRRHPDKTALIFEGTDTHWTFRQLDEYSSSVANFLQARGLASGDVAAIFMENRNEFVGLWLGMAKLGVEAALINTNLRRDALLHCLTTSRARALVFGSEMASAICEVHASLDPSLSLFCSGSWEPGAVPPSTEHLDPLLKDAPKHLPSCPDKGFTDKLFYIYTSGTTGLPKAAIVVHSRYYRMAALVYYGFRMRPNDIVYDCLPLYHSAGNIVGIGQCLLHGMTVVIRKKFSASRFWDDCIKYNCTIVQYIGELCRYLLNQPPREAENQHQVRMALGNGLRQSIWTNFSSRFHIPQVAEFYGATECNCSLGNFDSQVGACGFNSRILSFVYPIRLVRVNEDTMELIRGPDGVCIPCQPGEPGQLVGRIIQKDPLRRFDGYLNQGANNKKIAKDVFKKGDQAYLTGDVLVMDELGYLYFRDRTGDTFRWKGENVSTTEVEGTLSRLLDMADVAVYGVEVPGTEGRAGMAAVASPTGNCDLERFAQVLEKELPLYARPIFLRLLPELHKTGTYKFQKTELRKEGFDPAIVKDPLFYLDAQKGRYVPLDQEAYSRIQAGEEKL
inactive: [1] -0.042 | [2] 0.127 | [3] -0.015 | [4] -0.028 | [5] -0.106 | [6] 0 | [7] -0.066 | [8] -0.008 | [9] -0.023 | [10] 0.083

SPC25 (UniProt Q9HBM1)
Chain of UniProt Q9HBM1 (Q9HBM1 whole entry, looked up): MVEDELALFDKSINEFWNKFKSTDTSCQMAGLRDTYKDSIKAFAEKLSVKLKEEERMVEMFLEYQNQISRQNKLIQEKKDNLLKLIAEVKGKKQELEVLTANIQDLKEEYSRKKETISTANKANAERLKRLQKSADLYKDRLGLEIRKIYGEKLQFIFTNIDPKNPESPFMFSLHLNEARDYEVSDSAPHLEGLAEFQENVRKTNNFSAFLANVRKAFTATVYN
inactive: [1] 0.011 | [2] -0.008 | [3] 0.036 | [4] 0.006 | [5] -0.019 | [6] 0.012 | [7] -0.083 | [8] -0.004 | [9] 0.013 | [10] -0.013

SYNE2 isoform 2 (UniProt Q8WXH0)
active: [7] -0.966
inactive: [1] 0.009 | [2] 0.005 | [3] 0.085 | [4] 0.004 | [5] 0.065 | [6] -0.042 | [8] 0.371 | [9] -0.054 | [10] 0.035
